TDP1 cell noCPT = qHTS for Inhibitors of human tyrosyl-DNA phosphodiesterase 1 (TDP1): qHTS in cells in absence of CPT; Potency, µM (titrated, usually from 46.2 µM), for the others: top-dose activity change, negative = growth inhibition, actives largely listed as inhibitors; AID 686978, 2013; 420,000 compounds, 15% hits; DT40 Tdp1-/- hTDP1 cells, no CPT, ATP luminescence, 48 h; further: potency means the concentration at half of the fitted maximal effect; nearly all actives have a fitted effect of over 55% in size
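Growth of hTDP1-complemented DT40 Tdp1-knockout cells is measured by ATP luminescence after at least 48 hr compound exposure at 37 °C, with DMSO substituting for the 20 nM CPT used in the parallel screen.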
ELG1 DNA repair = blocks ELG1-dependent DNA repair in HEK293T cells; Potency, µM (series often up to 46.1 µM), for the others: at the top dose activity change, negative = inhibition, most hits filed as inhibitors; AID 504467; 330,000 compounds, 2.3% hits; HEK293T ELG1-luciferase reporter, luminescence, 16 h; DNA damage induced by 5-fluorouridine; further: potency means the concentration at half of the fitted maximal effect; nearly all actives have a fitted effect of over 55% in size
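Overnight (16 hr) co-exposure of 2,000 cells/well to 5-fluorouridine and compound at 37 °C preceded detection. Luciferase was quantified via ONE-Glo luminescence; loss of signal denotes inhibition.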
DT40 TDP1 CPT = DT40-hTDP1 cell growth loss with CPT; chicken DT40 Tdp1-/-;hTDP1 cells + 20 nM CPT, ATP luminescence, 48 h; Potency, µM (series often up to 46.2 µM), for the others: at the top dose activity change, negative = growth inhibition, actives largely listed as inhibitors; 420,000 compounds, 12% hits; AID 686979; further: potency means the concentration at half of the fitted maximal effect; nearly all actives have a fitted effect of over 55% in size
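Chicken DT40 Tdp1-/- cells complemented with human TDP1, 400 cells/well, exposed to compounds plus 20 nM camptothecin for at least 48 h at 37 C; viability read as ATP content by CellTiter-Glo luminescence.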
HT1080NT lethal = kills 2HG-producing HT-1080-NT fibrosarcoma cells; 360,000 compounds, 1.6% hits; Potency, µM (titrated, usually from 46.1 µM), for inactives: top-dose activity, negative = less viability, actives largely listed as cytotoxic; AID 686970; HT-1080-NT fibrosarcoma viability, CellTiter-Glo ATP luminescence, 48 h;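 further: NT is the 2HG producing partner of a matched IDH1 knockdown line; potency means the concentration at half of the fitted maximal effect; 0% = DMSO-treated cells and -100% = media-only wells without cells; nearly all actives have a fitted effect of over 55% in size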
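Toxicity toward the 2HG-producing NT line was scored as %Activity, normalised to DMSO and no-cell wells, from CellTiter-Glo luminescence after 48 hours' treatment.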
HT1080 IDH1KD tx = HT-1080 IDH1 knockdown cell toxicity (counter line) | Potency, µM (titrated, usually from 46.1 µM), inactives show top-dose activity, negative = toxicity, actives largely listed as cytotoxic | AID 686971 | HT-1080 IDH1 knockdown viability, ATP luminescence, 48 h | 360,000 compounds, 2% hits;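 further: potency means the concentration at half of the fitted maximal effect; 0% = DMSO wells and -100% = cell-free medium wells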
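% activity derives from luminescence (CellTiter-Glo), normalised to DMSO and no-cell wells. HT-1080-IDH1KD cells, 750/well, had 48 h compound exposure at 37 °C.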
IL1B secr inh = inflammasome signaling inhibition, IL-1 beta readout | THP-1 LPS/ATP IL-1B secretion, AlphaLISA, 16 h; stronger effect = lower value | activity change, % at 57.5 µM | 360,000 compounds, 4.7% hits | AID 743279; in the data active means activity change below about -50%; inconclusive means mostly about -30% to -49%
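THP-1 cells pretreated 1 hr with compounds (up to 57.5 uM final), then stimulated with LPS (250 ng/mL final) plus ATP (1.25 mM final); secreted IL-1B measured by AlphaLISA after 16 hr, decreased signal indicating inhibition.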
* hit, by the source's call; ? = inconclusive; . = no result shown. Rows were chosen to be rich in hits. Some 19% of all compounds tested hit in one or more screens of this group. Unless noted, the call rests on the fitted dose curve; in most records, active means well fitted curve in the direction sought with a large enough effect; inconclusive means small, poorly fitted or top-dose-only effect, or another doubt; inactive means no such curve, though single readings can be large; an effect the other way counts as inactive or inconclusive. Unless noted, on the % scale 0 is the no-effect control and ±100 the full control effect.

SMILES	TDP1 cell noCPT	ELG1 DNA repair	DT40 TDP1 CPT	HT1080NT lethal	HT1080 IDH1KD tx	IL1B secr inh
Cn1c(CO)c(-c2ccccc2)c2cc([N+](=O)[O-])ccc21	?	-26%	-19%	?	?	0
CNc1ccc(C=O)cc1I	-22%	.	8%	.	.	.
CCCN(CCC)S(=O)(=O)c1ccc(C(=O)Nc2nnc(-c3cccc(OC)c3)o2)cc1	5.2µM*	?	5.8µM*	?	?	44
Cc1ccc2nc(C3CCCCC3)c(Cc3ccsc3)n2c1	9.2µM*	.	13µM*	-30%	?	-11
NS(=O)(=O)c1ccc(N2N=C(c3ccccc3)CC2c2ccc(F)cc2)cc1 (stereo not given)	?	?	?	-4%	-20%	-61*
O=C(CN1CCOCC1)NN=C1CCCCCCCCCCC1	-18%	19%	-8%	13%	12%	-2
CC(=O)N1N=C(c2cccc(O)c2)CC1c1cccs1 (stereo not given)	?	-23%	15µM*	-1%	-9%	-12
CNC(=O)CCn1nc(-c2ccc(C)cc2)c2ccccc2c1=O	-16%	27%	0%	14%	7%	16
CCOC(=O)/C(=C/c1c[nH]c2ccccc12)NC(C)=O	-16%	-3%	-12%	6%	-1%	19
CCOc1ccc(CCNC(=O)C2CCCN(S(=O)(=O)N(C)c3ccc(F)cc3)C2)cc1 (stereo not given)	21µM*	.	21µM*	.	.	.
COc1ccccc1NS(=O)(=O)c1cc(NC(=O)C(C)(C)C)ccc1N1CCOCC1	-23%	?	?	12%	11%	-18
N#Cc1c(Cl)nsc1NC(=O)c1ccccc1	8.2µM*	2.9µM*	13µM*	8.2µM*	13µM*	?
COc1ccc(NC(=O)Cn2c(=O)oc3cc(S(=O)(=O)N4CCCCC4C)ccc32)cc1 (stereo not given)	21µM*	.	18µM*	.	.	.
CCCCn1c(N)c(N(CC(C)C)C(=O)CC(NC(=O)c2ccccc2Cl)c2ccccc2)c(=O)[nH]c1=O (stereo not given)	-36%	.	-17%	0%	0%	-30
O=C(O)C1OC(Oc2c(-c3ccc(O)c(O)c3)oc3cc(O)cc(O)c3c2=O)C(O)C(O)C1O (stereo not given)	13µM*	11%	?	0%	6%	24
O=C(CCCOc1ccc(Cl)cc1Cl)N/N=C/c1ccc(Cl)cc1	23µM*	9%	?	?	?	?
COc1ccc(C2CC(c3ccccc3)=NN2C(=O)COC(=O)c2cnc(Cl)c(Cl)c2)cc1 (stereo not given)	?	?	21µM*	20%	12%	0
Cc1cc(C)nc(-n2nc(C)c3c2N(Cc2ccccc2)C(=O)CC3c2ccc(Cl)cc2)n1 (stereo not given)	?	.	16µM*	.	.	.
CC(=O)CSc1nc2ccc(Nc3nc(N4CCOCC4)nc(N4CCOCC4)n3)cc2s1	?	?	?	-21%	?	-13
Cc1nc2ccccc2n1CC(O)Cn1c(C(F)(F)F)nc2ccccc21 (stereo not given)	?	?	-19%	26%	3%	34
COc1cccc(-c2nc(NCc3cccnc3)c3ccccc3n2)c1	-20%	.	-5%	.	.	.
COc1ccc(/C=C\c2onc(C)c2S(=O)(=O)N2CCC(C(=O)Nc3ccccc3OC)CC2)cc1	23µM*	.	?	.	.	.
COc1ccccc1N(CC(=O)NCCSCc1ccco1)S(=O)(=O)c1ccccc1	16µM*	-23%	18µM*	21%	1%	0
COC(=O)[C@@]12C[C@@H](CC(=O)N3CCSCC3)C(=O)N(Cc3ccc4c(c3)OCO4)C1=CCC(C)(C)C2	15µM*	.	?	-25%	-19%	-22
CC(C)Oc1ccccc1OC1(C)CCN(Cc2ccc(OC(F)(F)F)cc2)C1 (stereo not given)	?	.	?	-8%	4%	23
SMILES	TDP1 cell noCPT	ELG1 DNA repair	DT40 TDP1 CPT	HT1080NT lethal	HT1080 IDH1KD tx	IL1B secr inh
Cc1ccc(CNC(=O)CCCn2c(=O)c3ccccc3n(Cc3ccc(Cl)cc3)c2=O)cc1	-26%	.	-8%	.	.	.
Cc1cc(NC(=O)CSc2nnc(-c3ccoc3C)o2)no1	?	11%	?	11µM*	6.3µM*	18
O=C(NCc1ccccc1)c1ccc2c(=O)[nH]c3c(C(=O)NCC4CCCO4)sc(=S)n3c2c1 (stereo not given)	?	-7%	-16%	-4%	0%	25
c1ccc(COn2nnc3ccccc32)c(COn2nnc3ccccc32)c1	10µM*	?	18µM*	-5%	-2%	?
CC(C)(C)OC(=O)NN=C(c1ccc(O)cc1)c1ccc(O)cc1	2%	-4%	-27%	1%	4%	2
COc1ccc(S(=O)(=O)N2CCOCC2)cc1NC(=O)Cc1ccc(F)cc1	-5%	.	-18%	4%	6%	12
Cc1c(Cl)cccc1NC(=O)Cn1c(=O)nc(-c2ccccc2)c2ccccc21	16µM*	.	?	.	.	.
Cc1nc(C)c(-c2ccc(SCC(=O)Nc3ccc(C)c(F)c3)nn2)s1	-28%	.	-22%	.	.	.
O=S(=O)(Cc1cc(N2CCOCC2)nc(-c2ccccn2)n1)c1ccccc1	18µM*	3%	10µM*	-8%	-2%	-12
O=C(CNC(=O)c1ccccc1Br)N/N=C/c1ccccc1O	23µM*	?	?	?	?	132
Cc1ccc(Cl)cc1NC(=O)CSc1nc2c(c(=O)[nH]1)CN(Cc1ccccc1)CC2	?	.	-16%	.	.	.
CCC(=O)N1CCC(C)(C(=O)Nc2nccc3ccccc23)C1 (stereo not given)	-18%	.	5%	0%	8%	29
